A number with no mark means an inactive call. The call rests on the fitted dose curve; in most records, active means well fitted inhibition curve with a large enough effect; inconclusive means small, poorly fitted or top-dose-only effect; inactive means flat fitted curve, though single readings scatter.

Experimental findings from PubChem BioAssay (NCATS) are described below.

The subject of this experiment is Nanoluciferase (engineered Oplophorus gracilirostris luciferase). As to the kind of experiment: Primary Nanoluciferase (NLuc) qHTS assay for identification of artifact compounds. (AID 1845222).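 Further: 0% = DMSO and -100% = no enzyme.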 The note with it: NLuc-conditioned medium, Nano-Glo luminescence, 5 min; series mostly up to 54.1 µM; activity, negative = inhibition: at the top concentration. In outline: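 Luminescence read-out of secreted NLuc in S16 cell conditioned medium (1:55); compounds tested with 15 min RT preincubation, then Nano-Glo substrate 1:100, 5 min. % inhibition vs no-enzyme and DMSO controls, 4-parameter Hill fit.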
A general note: In qHTS, concentration-response curves come from the screen itself.
With `CO[C@@H]1[C@H](O)[C@@H](O[C@@H]2C[C@H]3CC[C@@H]4C(CC[C@]5(C)[C@@H](C6=CC(=O)OC6)CC[C@]45O)[C@@]3(C)[C@H](O)C2)O[C@H](C)[C@@H]1O[C@@H]1O[C@H](CO)[C@@H](O)[C@H](O)[C@H]1O` (stereo not given in full), the “activity, negative = inhibition” value is 4.7% [at 25.7 µM]. For `C=C(C)[C@H]1O[C@H]2CC[C@@]3(C)[C@@](O)(CC[C@H]4[C@@H]5OC(C)(C)[C@H]6C[C@@H]7C(=C)Cc8c(Cl)cc9[nH]c(c5c9c8[C@@]76O)[C@@]43C)[C@]23O[C@@H]3[C@H]1O` the value was 0% [at 25.7 µM]; for `CC(C)(C)c1cc(C(C)(C)C)c2c(c1)C(O)(C(F)(F)F)C(=O)O2` (stereo not given), 1.01%; for `CCCN1CCO[C@H]2c3cc(O)ccc3OC[C@@H]21`, 3.13%. With `COC(=O)C1(C)CCC(O)C2(C)c3c(O)cc(C(C)C)cc3C(O)C(OC(C)=O)C12` (stereo not given), the “activity, negative = inhibition” value is -2.21% [at 25.7 µM]. Take `CCN1C[C@]2(OC(=O)c3ccccc3NC(C)=O)CC[C@H](OC)[C@@]34[C@@H]2C[C@@H]([C@@H]13)[C@@]1(O)C[C@H](OC)[C@H]2C[C@@H]4[C@]1(O)[C@H]2OC`: the “activity, negative = inhibition” value is 0%. Regarding `CCN1C[C@]2(COC(=O)c3ccccc3N3C(=O)C[C@H](C)C3=O)CC[C@H](OC)[C@@]34[C@@H]5C[C@H]6[C@H](OC)[C@@H]5[C@](O)(C[C@@H]6OC)[C@](O)([C@@H](OC)[C@H]23)[C@@H]14`, the “activity, negative = inhibition” value was 4.98%. Regarding `C=C[C@H]1[C@H](O[C@@H]2O[C@H](CO)[C@@H](O)[C@H](O)[C@H]2O)OC=C2C(=O)OCC[C@H]21`, the “activity, negative = inhibition” value is 3.19%. For `COC1CC(OC2CCC3(C)C(=CCC4C3CCC3(C)C(C(C)OC5OC(COC6OC(CO)C(O)C(O)C6O)C(O)C(O)C5O)CCC43O)C2)OC(C)C1OC1OC(C)C(O)C(OC)C1O` (stereo not given), the activity, negative = inhibition was 2.42% [at 11.6 µM].

In the case of `CO[C@H]1[C@H](O)[C@H](O[C@H]2CC[C@]3(C)C4CC[C@]5(C)[C@H](C6=CC(=O)OC6)CC[C@]5(O)C4CC[C@@H]3C2)O[C@@H](C)[C@@H]1O` (stereo not given in full), the “activity, negative = inhibition” value was -0.235% [at 25.7 µM]. Take `Cc1cn(C[C@H](N)C(=O)O)c(=O)n(Cc2cc(-c3ccccc3)sc2C(=O)O)c1=O`: the “activity, negative = inhibition” value is -0.545%.

Regarding `COC(=O)N1CCN(C(=O)Cc2ccc(Cl)c(Cl)c2)[C@@H](CN2CCCC2)C1`, the “activity, negative = inhibition” value was 2.15%. For the compound `COC(=O)C12C(=O)C(C)(O)C(=O)C1(C)C(C)=CC1C34CCC(OC3=O)C(C)(CO)C4CCC12C` (stereo not given), the “activity, negative = inhibition” value is 0.681% [at 25.7 µM].

On to `C=C(CO)C(=O)O[C@H]1C/C(C)=C/CC/C(CO)=C/[C@H]2OC(=O)C(=C)[C@H]12`, for which the “activity, negative = inhibition” value was 4.88%. As for `COC1=CC(=O)O[C@@H](CCc2ccccc2)C1`, the “activity, negative = inhibition” value was 0.179%.

In the case of `CC(=O)OC1CC(O)C2(C)C(CC(OC(C)=O)C3(C)C2CCC2(C)C(c4ccoc4)C(=O)C4OC423)C1(C)C` (stereo not given), the “activity, negative = inhibition” value is 2.76% [at 25.7 µM]. As to `C[C@H](NC(=O)Cc1cc(F)cc(F)c1)C(=O)N[C@@H]1N=C(c2ccccc2)c2ccccc2N(C)C1=O`, the “activity, negative = inhibition” value was -7.92%. As for `O=C(O)c1ccnc2cc(C(OCCN3CCCCC3)c3ccccc3Cl)[nH]c12` (stereo not given), the “activity, negative = inhibition” value is 0.148%. Take `CCN1CC2(COC)C3[C@@H](OC)C4C1C3(C1C[C@]3(O)[C@H](OC(=O)c5ccccc5)C1[C@]4(OC(C)=O)[C@@H](O)[C@@H]3OC)[C@H](OC)C[C@H]2O` (stereo not given in full): the “activity, negative = inhibition” value was 4.88%. Take `CN1[C@H]2C[C@H](OC(=O)[C@H](CO)c3ccccc3)C[C@@H]1[C@@H](O)C2`: the “activity, negative = inhibition” value was 3.09%. As for `CN1C(=O)N(c2ccc(C#N)c(C(F)(F)F)c2)C(=O)[C@]1(CO)c1ccccc1`, the “activity, negative = inhibition” value is -6.58%. `COc1cc(CCNCc2ccccc2O)c(OC)cc1C#N`: the “activity, negative = inhibition” value is 3.02%.

`C1=C2CCCN[C@H]2[C@@H]2C[C@H]1[C@H]1CCCCN1C2`: the “activity, negative = inhibition” value is 4.51%. In the case of `CCCCCOc1cc2c(cc1-c1cc(/C=C/C(=O)O)ccc1O)C(C)(C)CCC2(C)C`, the “activity, negative = inhibition” value was 4.81%. `C[C@H]1O[C@@H](O[C@H]2C[C@@H](O)[C@]3(CO)C4C(CC[C@]3(O)C2)[C@@]2(O)CC[C@H](C3=CC(=O)OC3)[C@@]2(C)C[C@H]4O)[C@@H](O)[C@@H](O)[C@H]1O` (stereo not given in full): the “activity, negative = inhibition” value is 0% [at 25.7 µM]. `COC1CC(OC2CCC3(C=O)C(CCC4C3CCC3(C)C(C5=CC(=O)OC5)CCC43O)C2)OC(C)C1OC1OC(CO)C(O)C(O)C1O` (stereo not given): the “activity, negative = inhibition” value is 1.11% [at 25.7 µM].

With `N#CC(OC1OC(COC2OC(CO)C(O)C(O)C2O)C(O)C(O)C1O)c1ccccc1` (stereo not given), the “activity, negative = inhibition” value is -1.69% [at 25.7 µM]. Take `CCc1c(C(=O)C(N)=O)c2c(OCC(=O)OC)cccc2n1Cc1ccccc1`: the “activity, negative = inhibition” value was 2.41%. For the compound `COc1cc(C)[nH]c(=O)c1CNC(=O)c1c(C)n([C@H](C)C2CCOCC2)c2ccccc12`, the “activity, negative = inhibition” value is -0.213%. `CC(C)=C1CC[C@]23CO[C@H](C2)[C@@](O)(C(=O)O)CCC13` (stereo not given in full): the “activity, negative = inhibition” value was -1.87%.
